Measured values reported in the supplement of paper PMC10849652.
Targets with a hit are over-represented here; the source holds about 7,900 in all. About 0.6% of all pairs of compound and target were hits. Unmarked numbers belong to inactive results.

Assays:
Assay in all cases: log2 fold change, soluble protein after heating vs DMSO (PISA); higher = thermal stabilisation; K562 cells, 10 uM, 30 min; active = over 0.2 and 3.5 SD of the protein, either way, in both replicates (recomputed)
IRAK-1-4 Inhibitor I = compound: C1COCCN1CCN2C3=CC=CC=C3N=C2NC(=O)C4=CC(=CC=C4)[N+](=O)[O-] [IRAK-1-4 Inhibitor I]
In short: (§1)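 Soluble protein was defined as the supernatant after 21,000xg for 90 min. It came from K562 cells at 2×10^6 cells/mL given 10 μM compound for 30 min, heated in aliquots for 3 min across 48°C-58°C, pooled, and extracted in PBS with 0.5% NP-40 at 4°C, and was quantified by TMTpro 16plex LC-MS/MS with equalised channel sums. Thermal stability against control samples, from duplicates, is reported as log2 fold change.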

ralimetinib = compound: CC(C)(C)Cn1c(N)nc2ccc(-c3[nH]c(C(C)(C)C)nc3-c3ccc(F)cc3)nc21 [ralimetinib]
In short: as §1

[1] = compound: CC(C)C1=C2N=C(C=C(N2N=C1)NCC3=CC=CC=C3)NCCCCCCN
In short: as §1

[2] = compound: CC(C)C[C@@H](C=O)NC(=O)[C@H](CC(C)C)NC(=O)[C@H](CC(C)C)NC(=O)OCc1ccccc1
In short: as §1

pinometostat = compound: CC(C)N(C[C@H]1O[C@@H](n2cnc3c(N)ncnc32)[C@H](O)[C@@H]1O)[C@H]1C[C@@H](CCc2nc3cc(C(C)(C)C)ccc3[nH]2)C1 [pinometostat]
In short: as §1

[3] = compound: CC1=C(C(CC(=O)N1)C2=CC=C(C=C2)C(F)(F)F)C(=O)NC3=C(C=C4C(=C3)C=NN4)F
In short: as §1

[4] = compound: CC1=C(C2=C(C=C1)C(=O)C3=CC=CC=C3N2CCCN)C
In short: as §1

[5] = compound: CC1=C(C=C(C=C1)NC(=O)C2=CC(=CC=C2)N(C)C)NC(=O)C3=CC=C(C=C3)O
In short: as §1

[6] = compound: CC1=CC=C(C=C1)SC2=C3C=C(SC3=CN=C2)C(=O)N
In short: as §1

[7] = compound: CC1=NC(=CC=C1)C2=C(N=C(N2)C(C)(C)C)C3=CC4=NC=CN=C4C=C3
In short: as §1

vemurafenib = compound: CCCS(=O)(=O)Nc1ccc(F)c(C(=O)c2c[nH]c3ncc(-c4ccc(Cl)cc4)cc23)c1F [vemurafenib]
In short: as §1

[8] = compound: CCCS(=O)(=O)Nc1ccc(F)c(C(=O)c2c[nH]c3ncc(Cl)cc23)c1F
In short: as §1

givinostat = compound: CCN(CC)Cc1ccc2cc(COC(=O)Nc3ccc(C(=O)NO)cc3)ccc2c1 [givinostat]
In short: as §1

ibrutinib = compound: C=CC(=O)N1CCC[C@@H](n2nc(-c3ccc(Oc4ccccc4)cc3)c3c(N)ncnc32)C1 [ibrutinib]
In short: as §1

barasertib = compound: CCN(CCCOc1ccc2c(Nc3cc(CC(=O)Nc4cccc(F)c4)[nH]n3)ncnc2c1)CCOP(=O)(O)O [barasertib]
In short: as §1

[9] = compound: CC(=O)c1cnc2ccc(-c3cc(Cl)c(O)c(Cl)c3)nc2c1N[C@H]1CC[C@H](CN(C)C)CC1
In short: as §1

[10] = compound: CC1=C(C=C(C=C1)NC(=O)C2=CC(=CC=C2)C(C)(C)C#N)NC3=CC4=C(C=C3)N=CN(C4=O)C
In short: as §1

[11] = compound: CCCc1cc(C)[nH]c(=O)c1CNC(=O)c1cc(-c2ccnc(N3CCN(C)CC3)c2)cc2c1cnn2C(C)C
In short: as §1

[12] = compound: CC(C)(O)CC(=O)NCCn1ccc2ncnc(Nc3ccc(Oc4cccc(C(F)(F)F)c4)c(Cl)c3)c21
In short: as §1

Nexturastat A = compound: CCCCN(Cc1ccc(C(=O)NO)cc1)C(=O)Nc1ccccc1 [Nexturastat A]
In short: as §1

Chain of UniProt Q9HCU9 (Q9HCU9 whole entry, looked up): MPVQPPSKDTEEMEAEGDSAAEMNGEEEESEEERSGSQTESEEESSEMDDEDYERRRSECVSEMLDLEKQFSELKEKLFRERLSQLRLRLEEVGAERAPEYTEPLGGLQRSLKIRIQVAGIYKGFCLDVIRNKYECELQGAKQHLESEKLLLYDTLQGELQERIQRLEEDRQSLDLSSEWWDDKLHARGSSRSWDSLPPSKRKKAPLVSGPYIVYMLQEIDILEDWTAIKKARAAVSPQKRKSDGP
Chain of UniProt Q9UKU0 (Q9UKU0 whole entry, looked up): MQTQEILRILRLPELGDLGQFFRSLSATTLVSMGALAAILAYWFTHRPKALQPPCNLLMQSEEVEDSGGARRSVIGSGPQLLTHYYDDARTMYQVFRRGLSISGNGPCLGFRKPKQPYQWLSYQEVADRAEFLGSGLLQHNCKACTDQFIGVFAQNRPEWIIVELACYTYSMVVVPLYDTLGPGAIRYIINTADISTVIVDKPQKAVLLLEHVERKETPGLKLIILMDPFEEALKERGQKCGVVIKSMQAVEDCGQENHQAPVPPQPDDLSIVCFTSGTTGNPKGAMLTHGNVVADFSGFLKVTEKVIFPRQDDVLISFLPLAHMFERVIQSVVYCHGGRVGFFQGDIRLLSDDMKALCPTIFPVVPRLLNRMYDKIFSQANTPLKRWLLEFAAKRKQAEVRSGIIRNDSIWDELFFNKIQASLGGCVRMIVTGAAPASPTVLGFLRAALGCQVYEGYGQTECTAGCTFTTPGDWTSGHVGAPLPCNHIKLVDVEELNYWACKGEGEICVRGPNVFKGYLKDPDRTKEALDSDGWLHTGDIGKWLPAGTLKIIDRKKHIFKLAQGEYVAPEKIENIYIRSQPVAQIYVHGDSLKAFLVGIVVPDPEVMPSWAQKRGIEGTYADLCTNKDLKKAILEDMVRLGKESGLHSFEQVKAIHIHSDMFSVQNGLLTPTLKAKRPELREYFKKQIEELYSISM
Chain of UniProt P42331 (P42331 whole entry, looked up): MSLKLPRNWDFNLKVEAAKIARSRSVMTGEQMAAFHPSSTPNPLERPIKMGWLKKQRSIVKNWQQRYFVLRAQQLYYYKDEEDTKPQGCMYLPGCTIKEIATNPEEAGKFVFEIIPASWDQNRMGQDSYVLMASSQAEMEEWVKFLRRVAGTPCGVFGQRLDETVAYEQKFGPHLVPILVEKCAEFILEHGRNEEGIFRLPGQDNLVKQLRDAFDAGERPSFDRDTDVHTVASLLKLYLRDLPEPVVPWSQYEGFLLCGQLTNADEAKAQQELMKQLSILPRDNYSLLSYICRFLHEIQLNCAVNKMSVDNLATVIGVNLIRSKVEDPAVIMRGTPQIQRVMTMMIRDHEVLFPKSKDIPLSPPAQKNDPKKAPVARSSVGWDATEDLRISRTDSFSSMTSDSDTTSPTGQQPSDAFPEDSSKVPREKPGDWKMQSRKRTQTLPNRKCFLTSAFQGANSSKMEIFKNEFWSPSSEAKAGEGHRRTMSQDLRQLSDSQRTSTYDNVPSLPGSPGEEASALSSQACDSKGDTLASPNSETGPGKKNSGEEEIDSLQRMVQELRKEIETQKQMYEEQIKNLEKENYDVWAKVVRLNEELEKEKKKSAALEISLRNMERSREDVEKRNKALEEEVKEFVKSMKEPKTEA
Chain of UniProt O14727 (O14727 whole entry, looked up): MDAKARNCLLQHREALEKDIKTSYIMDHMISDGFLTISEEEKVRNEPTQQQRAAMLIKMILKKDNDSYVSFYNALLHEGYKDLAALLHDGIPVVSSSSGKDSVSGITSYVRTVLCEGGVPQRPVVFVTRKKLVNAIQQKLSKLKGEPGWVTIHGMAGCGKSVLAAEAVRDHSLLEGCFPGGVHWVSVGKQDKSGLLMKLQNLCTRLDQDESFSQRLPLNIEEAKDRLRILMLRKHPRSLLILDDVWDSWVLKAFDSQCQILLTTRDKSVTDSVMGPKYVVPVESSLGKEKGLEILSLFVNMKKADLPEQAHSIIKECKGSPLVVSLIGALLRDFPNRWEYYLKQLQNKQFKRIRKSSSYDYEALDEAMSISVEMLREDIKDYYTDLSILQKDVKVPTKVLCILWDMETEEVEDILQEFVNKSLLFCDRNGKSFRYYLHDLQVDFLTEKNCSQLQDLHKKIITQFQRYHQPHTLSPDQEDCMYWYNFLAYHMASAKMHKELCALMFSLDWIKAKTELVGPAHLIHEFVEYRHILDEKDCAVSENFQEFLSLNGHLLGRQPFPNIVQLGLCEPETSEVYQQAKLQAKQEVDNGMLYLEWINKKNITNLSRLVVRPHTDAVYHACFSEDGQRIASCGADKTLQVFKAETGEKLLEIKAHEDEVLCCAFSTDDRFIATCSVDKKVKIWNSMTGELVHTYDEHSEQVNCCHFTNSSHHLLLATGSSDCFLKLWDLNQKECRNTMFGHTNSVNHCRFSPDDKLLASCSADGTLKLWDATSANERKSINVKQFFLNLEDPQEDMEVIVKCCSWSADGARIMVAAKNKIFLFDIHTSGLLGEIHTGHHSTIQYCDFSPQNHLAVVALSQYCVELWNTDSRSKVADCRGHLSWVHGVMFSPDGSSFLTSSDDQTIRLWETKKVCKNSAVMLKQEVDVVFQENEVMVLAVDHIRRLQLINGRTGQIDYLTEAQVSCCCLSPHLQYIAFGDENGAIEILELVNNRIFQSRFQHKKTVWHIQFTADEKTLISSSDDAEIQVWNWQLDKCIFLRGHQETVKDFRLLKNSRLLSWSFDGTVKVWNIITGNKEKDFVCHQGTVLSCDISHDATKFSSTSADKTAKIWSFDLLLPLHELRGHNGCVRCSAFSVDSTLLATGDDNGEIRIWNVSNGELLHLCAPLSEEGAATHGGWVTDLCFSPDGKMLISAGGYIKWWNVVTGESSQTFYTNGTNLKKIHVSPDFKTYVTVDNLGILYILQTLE
Chain of UniProt P18846 (P18846 whole entry, looked up): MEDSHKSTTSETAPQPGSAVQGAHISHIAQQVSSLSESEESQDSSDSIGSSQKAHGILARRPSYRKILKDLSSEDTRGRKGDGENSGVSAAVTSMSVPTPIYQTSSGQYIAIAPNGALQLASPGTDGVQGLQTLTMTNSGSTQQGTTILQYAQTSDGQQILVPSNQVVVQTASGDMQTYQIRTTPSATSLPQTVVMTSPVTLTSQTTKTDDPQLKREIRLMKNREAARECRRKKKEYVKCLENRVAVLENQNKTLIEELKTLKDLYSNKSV
Chain of UniProt Q9H6S1 (Q9H6S1 whole entry, looked up): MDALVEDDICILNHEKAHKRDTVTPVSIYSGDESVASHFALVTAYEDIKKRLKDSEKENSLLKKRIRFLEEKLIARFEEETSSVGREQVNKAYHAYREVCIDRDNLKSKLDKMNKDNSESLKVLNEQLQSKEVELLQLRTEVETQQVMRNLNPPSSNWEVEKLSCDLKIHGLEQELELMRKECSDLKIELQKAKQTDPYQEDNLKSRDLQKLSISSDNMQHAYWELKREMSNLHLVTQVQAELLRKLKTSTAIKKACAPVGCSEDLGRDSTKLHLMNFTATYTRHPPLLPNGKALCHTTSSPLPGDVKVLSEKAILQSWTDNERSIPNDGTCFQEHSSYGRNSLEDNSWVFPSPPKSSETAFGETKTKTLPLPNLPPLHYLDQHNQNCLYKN
Chain of UniProt Q7Z591 (Q7Z591 whole entry, looked up): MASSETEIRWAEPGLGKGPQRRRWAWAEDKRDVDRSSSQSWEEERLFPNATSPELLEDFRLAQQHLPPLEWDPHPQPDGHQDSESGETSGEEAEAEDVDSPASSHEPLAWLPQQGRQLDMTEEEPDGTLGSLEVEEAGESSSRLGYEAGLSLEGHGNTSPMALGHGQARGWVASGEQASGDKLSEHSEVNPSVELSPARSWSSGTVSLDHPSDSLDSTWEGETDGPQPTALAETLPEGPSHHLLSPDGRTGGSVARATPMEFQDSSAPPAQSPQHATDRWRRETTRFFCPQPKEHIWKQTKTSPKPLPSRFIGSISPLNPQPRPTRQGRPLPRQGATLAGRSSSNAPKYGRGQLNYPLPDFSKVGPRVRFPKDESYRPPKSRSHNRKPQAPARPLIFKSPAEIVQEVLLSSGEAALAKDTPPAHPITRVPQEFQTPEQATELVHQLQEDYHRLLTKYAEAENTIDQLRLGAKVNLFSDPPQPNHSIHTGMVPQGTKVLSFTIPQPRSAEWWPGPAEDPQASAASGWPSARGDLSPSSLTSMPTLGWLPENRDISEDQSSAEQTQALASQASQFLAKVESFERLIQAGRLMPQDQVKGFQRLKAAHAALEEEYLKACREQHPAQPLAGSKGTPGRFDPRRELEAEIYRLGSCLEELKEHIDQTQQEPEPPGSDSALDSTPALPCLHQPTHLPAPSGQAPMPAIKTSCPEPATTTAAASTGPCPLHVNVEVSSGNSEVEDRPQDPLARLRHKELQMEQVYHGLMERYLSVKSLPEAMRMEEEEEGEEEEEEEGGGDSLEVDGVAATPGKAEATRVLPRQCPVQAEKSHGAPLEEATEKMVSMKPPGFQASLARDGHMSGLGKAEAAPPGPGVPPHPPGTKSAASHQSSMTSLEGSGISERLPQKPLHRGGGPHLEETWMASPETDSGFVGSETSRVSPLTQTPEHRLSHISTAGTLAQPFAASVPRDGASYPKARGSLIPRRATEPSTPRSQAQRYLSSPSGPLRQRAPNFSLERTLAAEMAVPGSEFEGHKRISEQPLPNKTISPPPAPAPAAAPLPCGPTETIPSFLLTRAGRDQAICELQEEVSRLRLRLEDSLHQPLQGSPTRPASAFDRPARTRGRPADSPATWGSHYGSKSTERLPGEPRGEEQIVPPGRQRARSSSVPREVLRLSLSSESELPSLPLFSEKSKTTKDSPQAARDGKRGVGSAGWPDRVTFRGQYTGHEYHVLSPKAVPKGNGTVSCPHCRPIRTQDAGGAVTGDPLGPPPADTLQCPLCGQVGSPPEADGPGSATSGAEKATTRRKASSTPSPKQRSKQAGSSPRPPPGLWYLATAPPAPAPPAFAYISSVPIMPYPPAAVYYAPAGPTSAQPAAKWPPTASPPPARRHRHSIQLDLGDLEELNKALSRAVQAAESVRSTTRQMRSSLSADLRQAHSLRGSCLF

Target	log2 fold change (IRAK-1-4 Inhibitor I)	log2 fold change (ralimetinib)	log2 fold change [1]	log2 fold change [2]	log2 fold change (pinometostat)	log2 fold change [3]	log2 fold change [4]	log2 fold change [5]	log2 fold change [6]	log2 fold change [7]	log2 fold change (vemurafenib)	log2 fold change [8]	log2 fold change (givinostat)	log2 fold change (ibrutinib)	log2 fold change (barasertib)	log2 fold change [9]	log2 fold change [10]	log2 fold change [11]	log2 fold change [12]	log2 fold change (Nexturastat A)
ACTR3B (UniProt Q9P1U1)	-0.04	-0.071	0.181	0.056	-0.081	-0.015	-0.016	-0.046	-0.05	0.198	0.019	0.014	0.147							
ATP6V0A1 (UniProt Q93050)														0.047	-0.095					
ARHGAP4 isoform 2 (UniProt P98171)		0.161	-0.067	-0.005		-0.179	0.062	0.039	-0.08		0.047	-0.049	0.034	0.026	-0.466	-0.051	-0.14	-0.194		
ARRDC1 (UniProt Q8N5I2)		0.076	-0.07	0.094		-0.075	0.045	0	0.071		0.048	0.039	0.136	0.062	-0.179		-0.061	0.023	0.102	0.021
AASDH (UniProt Q4L235)	0.037	-0.011	-0.107	-0.066	0.038	-0.017	-0.184	0.024	-0.043	-0.056	0.094	0.103	0.033	-0.308	0.09		-0.001	0.149	-0.15	0.179
ANGEL1 (UniProt Q9UNK9)	-0.042	0.332		0.207	-0.019		0.074	-0.121		0.591 (active)	-0.079			0.062	0.033					
ADD1 isoform 4 (UniProt P35611)	-0.21				0.122					0.098				0.029	0.03				-0.117	0.024
AKNA (UniProt Q7Z591)			-0.659 (active)						-0.047			-0.02	0.177				0.079			
ALDH2 isoform 2 (UniProt P05091)		-0.18		0.063			0.087	-0.049	-0.106		-0.023	-0.141		-0.1	0.099	-0.133	0.075		0.029	-0.103
BTBD6 (UniProt Q96KE9)		0.201	0.296	0.025		0.068	0.005	-0.108	0.003		0.002	0.007	0.358	0.136	-0.017	0.145	-0.061	-0.017	-0.008	0.531
ARFIP1 isoform 2 (UniProt P53367)	-0.051		-0.048		0.043	0.029			0.051	0.031		0.097	0.061	-0.055	0.019		-0.106	0.121	-0.186	-0.025
AP2S1 (UniProt M0QZ21)							0.139													
AZI2 (UniProt Q9H6S1)		-0.241	-0.126	-0.09		-0.018	0.022	0.045			0.047		0.028	0.046	-0.023		-0.091			
ATF1 (UniProt P18846)			0.081			-0.04	-0.127		-0.113		0.035	-0.016	0.003	-0.02	0.079	-0.02	-0.066	0.002	-0.07	-0.026
BRD4 (UniProt O60885)		-0.174	0.094	-0.035		0.047	0.101	-0.272	0.071		0.046	-0.003	-0.252	-0.018	0.021	-0.254	0.245	0.017	-0.011	-0.451 (active)
ADD2 isoform 9 (UniProt P35612)		0.145		-0.103				0.065	-0.067			-0.114		-0.098	0.047		0.191	0.079		
ADD3 isoform 2 (UniProt Q9UEY8)	0.008	-0.015		0.009	0.108		-0.063	-0.021	-0.08	-0.017	0.059	0.014				-0.433	0.034	-0.017	0.005	-0.029
BRMS1 (UniProt Q9HCU9)							-0.014									0.055		0.137	-0.002	0.512 (active)
ADPRH (UniProt P54922)	0.056	-0.003	0.107	-0.033	0.021	-0.032	0.037	-0.008	-0.002	-0.134	0.071	-0.037	0.025	0.001	-0.036		0.014	-0.005	-0.084	0.015
APAF1 (UniProt O14727)	0.001	-0.07	-0.156	0.135	0.066	0.047		0.014	-0.003	-0.125	-0.006	-0.068	0.395 (active)			-0.153	0.023	-0.1	-0.08	0.056
ACSL6 isoform 1 (UniProt Q9UKU0)		-0.001	-0.21	0.027		-0.109	0.012	-0.014			0.17		0.04	0.043	0.133		0.075	0.035	0.222	0.082
ARHGAP25 isoform 4 (UniProt P42331)			-0.961 (active)			-0.418	0.066				0.086		0.307	-0.064	-0.018	-0.16		-0.052	-0.465	0.078
ACVR1 (UniProt Q04771)			0.06				0.127		0.011		0.015	0.017	0.031			0.873 (active)	-0.194	-0.149	-0.158	0.037
